Results taken from PubChem BioAssay (NCATS).
Records with an inconclusive call do not appear. The source made the active and inactive calls. Calls follow the shape of the dose curve; as a rule, active = well fitted curve in the direction sought with a large enough effect; inconclusive = small, poorly fitted or top-dose-only effect, or another doubt; inactive = no such curve, though single readings can be large or run the other way.

molecular target: Calcium and integrin-binding protein 1 (Homo sapiens) (UniProt Q99828); test: Validation qHTS for Identification of Calcium Integrin Binding protein 1 (CIB1) Competitor (AID 1508618); conditions: CIB1-GST / FITC-alphaIIb peptide fluorescence polarization; series mostly up to 114 µM; activity change, negative = inhibition: at the top concentration
Sequence (Q99828 whole entry, looked up): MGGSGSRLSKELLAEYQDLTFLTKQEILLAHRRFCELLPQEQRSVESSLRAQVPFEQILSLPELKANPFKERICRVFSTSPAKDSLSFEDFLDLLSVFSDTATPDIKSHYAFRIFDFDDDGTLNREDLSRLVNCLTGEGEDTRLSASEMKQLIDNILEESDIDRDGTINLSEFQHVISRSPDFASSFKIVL
Description: Assay Provider: Ulhas P. Naik, PhD
Sidney Kimmel Medical College
Thomas Jefferson University, Philadelphia, PA
Primary function of platelets is to maintain hemostasis. At the site of vascular injury, platelets adhere to adhesive proteins such as collagen and von Willebrand factor. Adherent platelets are activated and generate soluble platelet agonists such as thrombin, ADP and thromboxane A2. Following exposure of circulating platelets to these agonists, results in platelet shape change, granule secretion and activation of platelet integrin alphaIIb-beta3. Ligand binding to activated integrin alphaIIb-beta3 triggers outside-in signaling, leading to platelet aggregation, stabilization of platelet plug, and clot retraction. Upon atherosclerotic plaque rupture also causes platelet plug formation, which underlies a number of cardiovascular diseases such as myocardial infraction and stroke. A number of anti-platelet drugs such as aspirin, clopidogrel, prasugrel, vorapaxar, and eptifibatide are currently available to prevent the thrombotic complications. However, these anti-platelet agents have several limitations including inherent variability in individual responses, developing resistance, and serious bleeding side effects. For these reasons they are not suitable for long-term protection. Based on the experiences with current anti-platelet drugs, it appears that the most useful therapeutic approach is to intersect the secondary responses such as integrin outside-in signaling or recruitment of platelets by TxA2 and secreted ADP. Compounds, which can largely preserve the primary hemostatic function of platelets but inhibit secondary response will be most desired therapeutic agents for treatment of cardiovascular disease.
CIB1 is a calcium integrin binding protein, which specifically interact with the alphaIIb subunit of integrin alphaIIb-beta3. Binding of CIB1 to alphaIIb regulates the outside-in signaling in platelets, which is needed for thrombus stabilization and thrombus growth. […] Therefore, we propose that discovery of a small molecule that can prevent the association of CIB1 and alphaIIb-beta3 will be a potential anti-platelet agent that can block the thrombus formation without undue effect on hemostasis.
To develop fluorescence polarization (FP) assay using fluorescently labeled alphaIIb peptide and CIB1 protein. Using FP assay characterize the binding affinity, competitive inhibition, and acceptable Z factor (0.5 to1) in order to perform the HTS to identify small molecule compound that can prevent CIB1 binding to platelet integrin alphaIIbbeta3. This assay is screened against the NCATS LOPAC library to validate the amenability of the assay to qHTS.
[1] Naik MU, Nigam A, Manrai P, et al. CIB1 deficiency results in impaired thrombosis: the potential role of CIB1 in outside-in signaling through integrin alpha IIb beta 3. J Thromb Haemost. 2009;7(11):1906-1914. doi:10.1111/j.1538-7836.2009.03581.
SEQUENCE No. (1, 2, 3, etc.); […] (e.g., Cells, Incubation, Reagent, etc.); VALUE and DESCRIPTION.
1; Reagent; 3 uL; Protein or buffer (4/3x)
2; Compound; 46 nL; Control inhibitor / compound library
3; Time; 15 min; Room temperature incubation
4; Reagent; 1 uL; Fluorescent labeled peptide (4x)
5; Time; 1000 rpm; Centrifuge
6; Time; 15 min; Room temperature incubation
7; Detection; Ex 480/ Em 540; ViewLux Fluorescence Read
NOTES (numbers refer to sequence above)
1; Protein Mixture: C1B1-GST (final concentrations of 1 uM). Buffer composition: 5 mM HEPES pH 7.4, 125 mM NaCl, 5 mM CaCl2, 0.01% Tween20.
2; Control Inhibitor: unlabeled peptide (final concentration range 17.4 nM to 572 uM). Compound Library final concentration range 18.3 nM to 114 uM.
3; Room temperature incubation.
4; Fluorescent Labeled Peptide: FITC-aIIb (final concentration of 100 nM). Sequence of alphaIIb peptide: Acetyl-[…]-FITC (purity is 95.83%).
6; Room temperature incubation.
[…]
% is scaled to controls: 0 for no effect and ±100 for the full control effect.

| SMILES | activity change, negative = inhibition |
| --- | --- |
| Clc1cnc(Oc2ccc(Oc3ncc(Cl)cc3Cl)cc2)c(Cl)c1 | 5.93% (inactive) |
| C#CCOC(=O)C1=CCCN(C)C1 | 17.8% (inactive) |
| CCCCc1ccc(C(=O)O)nc1 | 8.65% (inactive) |
| CCCN1CCC[C@H](c2cccc(O)c2)C1 | 7.34% (inactive) |
| NCCc1c[nH]c2ccc(O)cc12 | 11.3% (inactive) |
| C[C@@H](N)Cc1cnc[nH]1 | 11.5% (inactive) |
| CC(C)Oc1cccnc1N(C)C1CCN(Cc2ccccc2)CC1 | -8.32% (inactive) |
| CCCN(CCC)[C@@H]1CCc2ccc(O)cc2C1 | 2.09% (inactive) |
| CN1C2CCC1CC(OC(=O)c1cc(Cl)cc(Cl)c1)C2 (stereo not given) | 1.28% (inactive) |
| NC(=O)CN1CC(O)CC1=O (stereo not given) | 7.71% (inactive) |
| O=C1CCCN1CC#CCN1CCCC1 | 8.13% (inactive) |
| C[N+](C)(C)CC(=O)O | -0.761% (inactive) |
| CC(=O)[C@H]1CCC2C3CC[C@H]4C[C@H](O)CC[C@]4(C)C3CC[C@@]21C (stereo not given in full) | 8.66% (inactive) |
| CCCN(CCC)C1CCc2ccc(O)cc2C1 (stereo not given) | 9.86% (inactive) |
| CCCN1CCO[C@@H]2c3cc(O)ccc3OC[C@H]21 | 10.4% (inactive) |
| CC1=NN=C(c2ccc(N)cc2)c2cc3c(cc2C1)OCO3 | 5.1% (inactive) |
| c1ccc(CCCN2CCN(CCOC(c3ccccc3)c3ccccc3)CC2)cc1 | 4.49% (inactive) |
| C=CCN1CC[C@]23CCCCC2[C@H]1Cc1ccc(O)cc13 (stereo not given in full) | 3.94% (inactive) |
| NC(CP(=O)(O)O)C(=O)O (stereo not given) | 8.73% (inactive) |
| NC(N)=NOCCC(N)C(=O)O (stereo not given) | 1.52% (inactive) |

| SMILES | activity change, negative = inhibition |
| --- | --- |
| C[C@]12CCC3C(CC[C@H]4C[C@H](O)CC[C@]34C)C1CC[C@@H]2C(=O)CO (stereo not given in full) | 9.34% (inactive) |
| c1ccc2sc(C3(N4CCCCC4)CCCCC3)cc2c1 | 7.16% (inactive) |
| Oc1ccc2c3c1O[C@H]1c4[nH]c5c(c4C[C@@]4(O)[C@@H](C2)N(CC2CC2)CC[C@]314)C[C@@]1(O)[C@H]2Cc3ccc(O)c4c3[C@@]1(CCN2CC1CC1)[C@H]5O4 | 5.32% (inactive) |
| CS(=N)(=O)CC[C@H](N)C(=O)O (stereo not given in full) | 6.52% (inactive) |
| CC[C@@]1(O)C(=O)OCc2c1cc1n(c2=O)Cc2cc3ccccc3nc2-1 | -3.53% (inactive) |
| NCc1cc(=O)[nH]o1 | 9.75% (inactive) |
| COc1cc(C(O)CN)ccc1O (stereo not given) | 11.1% (inactive) |
| C[C@]12N[C@H](Cc3ccccc31)c1ccccc12 | -3.07% (inactive) |
| CNCCc1c[nH]c2ccc(O)cc12 | 5.27% (inactive) |
| CC[C@@H](C(N)=O)N1CCCC1=O | 5.91% (inactive) |
| Cc1nccc2c1[nH]c1ccccc12 | 13.1% (inactive) |
| NC(=NCCC[C@H](N)C(=O)O)N[N+](=O)[O-] | 9.79% (inactive) |
| O=C(O)Cc1cnc[nH]1 | 11.3% (inactive) |
| O=C(N[C@H]1CN2CCC1CC2)c1ccc(Cl)cc1 | 9.62% (inactive) |
| COC(=O)[C@@H](N)CCCN=C(N)N[N+](=O)[O-] | 9.28% (inactive) |
| O=C(O)[C@@H]1CCN1 | 3.26% (inactive) |
| NC(CCP(=O)(O)O)C(=O)O (stereo not given) | 6.14% (inactive) |
| NCCc1c[nH]c2ccccc12 | 3% (inactive) |
| C/C=C(/C)C(=O)O[C@H]1C(C)=C2[C@H]([C@@H]1OC(=O)CCCCCCC)[C@@](C)(OC(C)=O)C[C@H](OC(=O)CCC)[C@@]1(O)[C@H]2OC(=O)[C@@]1(C)O | 6.18% (inactive) |
| CC(=O)NCCc1c[nH]c2ccccc12 | 2.18% (inactive) |
